From PubChem
The full list was thinned out, with hits kept by preference.
AmpC no deterg – AmpC beta-lactamase inhibition without detergent | AmpC nitrocefin hydrolysis, absorbance 480 nm, 0.0001% Triton | 0.52% of 330,000 active | P00811 | AID 485341 | Potency, µM (top dose mostly 57.1 µM), for inactives: at the top dose activity change, negative = inhibition, most hits filed as inhibitors;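 note: plate controls were no compound for no effect and no enzyme for full effect; nearly all actives have a fitted effect of over 20% in size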
Target sequence (P00811 whole entry, looked up): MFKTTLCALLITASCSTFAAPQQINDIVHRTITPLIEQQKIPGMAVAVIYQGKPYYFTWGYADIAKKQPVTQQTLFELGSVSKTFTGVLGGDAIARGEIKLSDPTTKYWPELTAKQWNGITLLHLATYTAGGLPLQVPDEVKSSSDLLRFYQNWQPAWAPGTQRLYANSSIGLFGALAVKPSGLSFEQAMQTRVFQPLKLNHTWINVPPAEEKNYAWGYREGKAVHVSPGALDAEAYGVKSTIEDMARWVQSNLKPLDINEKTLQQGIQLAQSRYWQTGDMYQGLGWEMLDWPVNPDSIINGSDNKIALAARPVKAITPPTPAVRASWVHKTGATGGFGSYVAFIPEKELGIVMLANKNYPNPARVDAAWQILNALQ
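AmpC (5.3 nM in the dispensed reagent) in 20 mM phosphate pH 7.0 with 0.01% (detergent screen) or 0.0001% Triton X-100 was preincubated with compounds for 15 min at room temperature. Nitrocefin was then added from an 800 uM solution, and hydrolysis was followed at 480 nm.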
AmpC detergent – blocks E. coli AmpC beta-lactamase in detergent assay. P00811. AmpC hydrolysis of nitrocefin, absorbance 480 nm, 0.01% Triton. Potency, µM (series often up to 114 µM), without a hit: top-dose activity change, negative = inhibition, hits mostly inhibitors. 0.041% of 370,000 active;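 note: 0% = no-compound wells and -100% = no-enzyme wells; nearly all actives have a fitted effect of over 25% in size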
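20 mM phosphate pH 7.0 + 0.01% (detergent screen) or 0.0001% Triton X-100; 5.3 nM AmpC reagent; cpd preinc 15 min RT; nitrocefin (800 uM stock) to start; A480 q20 s × 4 min; Activity was normalised to no-enzyme and no-compound control wells.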
Active calls of the source: *; u = inconclusive; x = no result shown; ! = repeats disagree; [ ] = dose if it differs, or a comment. Calls come from the whole dose curve; as a rule, active = well fitted curve in the direction sought with a large enough effect; inconclusive = small, poorly fitted or top-dose-only effect, or another doubt; inactive = no such curve, though single readings can be large; an effect the other way counts as inactive or inconclusive. Potency is the fitted concentration of half-maximal effect.

SMILES	AmpC no deterg	AmpC detergent
N#CC1=C(S)N(c2ccccc2)C(c2ccc(-c3cc(Cl)ccc3Cl)o2)NC1=O (stereo not given)	-54.3%	-15.2%
N#CCC(=O)N/N=C/c1cc([N+](=O)[O-])ccc1N1CCCC1	-40.6%	u
CC(C)c1cnc2c(c1SCc1cccc(F)c1)c(=O)n(C)c(=O)n2C	x	7.6%
CC(=O)c1ccc(NC(=O)COC(=O)c2ccccc2Nc2ccccc2)cc1	-22.2%	-0.2%
Cc1cccc(N=C2NC(=O)/C(=C/C=C/c3ccco3)S2)c1C	31.6µM*	-2.8%
O=C(Nc1cccc(Cl)c1)c1cccc(Oc2ccc([N+](=O)[O-])cc2Cl)c1	u	-18.2%
CCOC(=O)C1CCCN(C(=O)Cn2ncc3c(C)n(Cc4ccccc4Cl)c(C)c3c2=O)C1 (stereo not given)	x	-2.7%
Cc1ccc(S(=O)(=O)c2c(O)cc(C)c(NS(=O)(=O)c3ccc(Cl)cc3)c2C)cc1	x	2.9%
Cc1coc2c1C(=O)C(=O)c1c-2ccc2c1CCCC2(C)C	10µM*	-0.5%
COC(=O)c1cc2c([nH]c3ccccc32)c(C)n1	66.8%	-11.9%
COc1ccc(N(CC(=O)Nc2cccc(C(C)=O)c2)S(=O)(=O)c2ccccc2)c(OC)c1	x	-2.0%
COCC(=O)NCc1ccc2c(c1)cc(C)n2C	7.4%	-2.6%
O=[N+]([O-])c1ccc(S(=O)(=O)NCc2nc3cccnc3n2Cc2ccccc2Cl)cc1	x	2.2%
CCCCNC(=O)Oc1c(Br)cc2sc(=O)oc2c1Br	u	44.7µM*
CCc1ccc(CNC(=O)CSCc2cnn(-c3ccccc3)c2-n2cccc2)cc1	x	16.4%
COc1ccc(-c2nc3ccccc3o2)cc1NC(=O)c1ccc(N2CCC(C)CC2)c([N+](=O)[O-])c1	x	-0.8%
O=C(Nc1ccc(-c2csc(Nc3ccc(Cl)cc3)n2)cc1)c1cccc(C(F)(F)F)c1	u	-9.2%
O=C(Nc1cccc(NC(=O)c2cccs2)c1)c1ccc2c(c1)OCCO2	7.08µM*	-3.8%
N/C(COc1ccccc1)=N\NS(=O)(=O)c1ccccc1	0.159µM*	1.3%
COc1ccc(S(=O)(=O)/N=C2/NC(=O)/C(=C/c3ccco3)S2)cc1	-25.6%	-4.2%
Brc1ccc(-c2ccc(CNCCSc3nnnn3-c3ccccc3)o2)cc1	x	18.3%
COc1ccc(OCCNc2c([N+](=O)[O-])c(=O)oc3ccccc23)cc1	28.2µM*	u
Cc1ccc(C(=O)Nc2ccc3nc(SCC(=O)N4CCCc5ccccc54)sc3c2)cc1	x	22.7%
Cc1c(O)nc(SCC(=O)Nc2ccc(Cl)cc2Cl)n(-c2ccc(F)cc2)c1=O	x	20.8%
CC(C)c1ccc(NC(=O)Cn2cc(S(=O)(=O)Cc3cccc(Cl)c3)c3ccccc32)cc1	x	-5.0%
SMILES	AmpC no deterg	AmpC detergent
O=C(CSc1n[nH]c(-c2ccc(S(=O)(=O)N3CCCCC3)cc2)n1)Nc1nccs1	14.1µM*	u
O=C(NCCc1ccccc1)C1CCN(S(=O)(=O)N2CCC3(CC2)OCCO3)CC1	0.562µM*	-0.9%
O=C1NC(=O)N(Cc2ccccc2Cl)C(=O)/C1=C/c1cccs1	20µM*	-3.4%
Fc1ccc(Nc2ncnc3sc4c(c23)CCC4)cc1	0.316µM*	0.0%
C/C(=N\NC(=O)c1ccccc1O)c1cccc(NC(=O)c2ccccc2)c1	-56.2%	-14.3%
CCN1CCN(c2nc3c(c(=O)n(C)c(=O)n3C)n2Cc2cccc3ccccc23)CC1	53.6%	-0.3%
c1ccc(Nc2ncnc3sc4c(c23)CCC4)cc1	-21.5%	-8.3%
CC(C)Cc1nn2c(=O)cc(COC(=O)c3ccc(NC(=O)C4CCCCC4)cc3)nc2s1	x	-3.9%
COc1ccc(NC(=O)Cn2ccn(-c3ccc(F)c(F)c3)c(=O)c2=O)cc1Cl	x	22.6%
Cc1cc(NC(=O)Cc2ccccc2)cc(-c2nc3ccccc3o2)c1O	x	0.4%
O=C(Nc1ccc(-c2csc(Nc3ccccc3)n2)cc1)c1cccc(C(F)(F)F)c1	3.55µM*	2.3%
CCOc1cc(C2C(C#N)=C(N)Oc3c2c(=O)oc2ccccc32)ccc1OC(=O)c1cccs1 (stereo not given)	15.8µM*	u
O=C(CNc1ccccc1)N/N=C/c1cc([N+](=O)[O-])ccc1N1CCCC1	7.94µM*	-0.3%
Cc1ccc(C)c(NS(=O)(=O)c2ccc3c(c2)Cc2cc(S(=O)(=O)Nc4cc(C)ccc4C)ccc2-3)c1	7.94µM*	-9.5%
NC(=O)C1CCN(c2c([N+](=O)[O-])cc(C(F)(F)F)cc2[N+](=O)[O-])CC1	17.9%	-5.0%
CCC(=O)CC(c1ccccc1)c1c(O)c2ccccc2sc1=O (stereo not given)	-26.6%	-3.8%
CC(=O)Nc1ccc(S(=O)(=O)N2CCN(CCC#N)CC2)cc1	44.7µM*	u
C[C@H]1COC2=C1C(=O)C(=O)c1c2ccc2c1CCCC2(C)C	u	0.9%
CCCCNC(=O)Oc1cc(CCl)on1	-11.8%	u
Cc1ccc(C)c(/C=N/n2cc(-c3ccccc3)[nH]c2=S)c1	15.8µM*	-12.6%
COc1cccc(NC(=O)c2ccc3c(c2)OCO3)c1	-19.1%	-9.7%
O=C(Cc1ccccc1[N+](=O)[O-])OCC(=O)c1c[nH]c2ccccc12	10µM*	-20.3%
Cc1nnc(N2CCN(c3ccccc3)CC2)c2c1nnn2Cc1ccc(F)cc1	x	19.0%
CCn1cc(C(=O)NCc2ccc(Cl)cc2)c(=O)c2cc(S(=O)(=O)N(C)C3CCCCC3)ccc21	x	-5.8%
Cn1c(=O)n(-c2ccc(F)c(Cl)c2)c(=O)c2sc3ccccc3c21	x	-3.9%
SMILES	AmpC no deterg	AmpC detergent
Nc1c2c(nc3sc4c(c13)CCCCC4)CCCCC2	-26.1%	-0.3%
Cc1ccc2c(C)c(C(=O)N(Cc3ccc(N(C)C)cc3)Cc3ccco3)oc2c1C	x	20.1%
CCOc1ccc(NC(=O)C(C)n2c(=O)cc(C)c3c(C)nn(-c4ccccc4)c32)cc1 (stereo not given)	x	-2.9%
Cc1ccc(C)c(Nc2nn3c(=O)c4ccc(C(=O)NCc5cccs5)cc4nc3s2)c1	x	-1.2%
COc1ccc2nc(NC(=O)c3ccc(S(=O)(=O)N4CCCC(C)C4)cc3)sc2c1 (stereo not given)	x	8.8%
CN(Cc1ccco1)C(=O)C1CCN(c2nnc(-n3cccc3)s2)CC1	47.4%	u
Cc1ccc(S(=O)(=O)Cc2nc(-c3ccc(C(=O)NCc4ccccc4F)cc3)oc2C)cc1	x	-1.9%
O=C1NC(=O)N(Cc2ccc(F)cc2)C(=O)/C1=C/c1cccs1	-49.5%	-10.4%
COCCNC(=O)CSc1nnc2[nH]c(=O)cc(C)n12	x	-2.1%
Cc1cccn2c(=O)c3cc(C#N)c(=O)n(-c4nnc(SCc5ccccc5F)s4)c3nc12	x	3.1%
COc1ccc(-c2csc(Nc3ccc(S(N)(=O)=O)cc3)n2)cc1OC	15.8µM*	-4.6%
NS(=O)(=O)c1cccc(NC(=O)COC(=O)c2ccccc2C(=O)c2ccccc2)c1	-46.7%	-1.1%
CC(=O)Nc1nnc(-c2ccc(Cl)s2)o1	1.58µM*	5.4%
CCC1CN(C(=O)Nc2cccc3c2CCCC3)c2cc(C)ccc2O1 (stereo not given)	x	10.6%
COc1ccc(C2CC(=O)N(Cc3ccccc3)c3c2c(C)nn3-c2nc(C)cc(C)n2)c(OC)c1 (stereo not given)	x	15.8%
C/C(=N\NS(=O)(=O)c1ccccc1)c1ccccc1	-20.6%	0.3%
Clc1ccc(C2CC(c3ccccc3)Nc3ncnn32)cc1 (stereo not given)	1.26µM*	u
